Only some compounds are listed: those with a hit (about 5.7% of all), similar ones and a draw of the others.
AHR activator – activators of human aryl hydrocarbon receptor; P35869; AHR-responsive luciferase reporter cells, luminescence; activation, % at 5 µM; 320,000 tested, 2.5% active; AID 2796; in the data active = activation above about 47%;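 note: 0% = vehicle wells and 100% = reference agonist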
ssDAF12 agonist – activators of S. stercoralis DAF-12 nuclear receptor | HEK293 ssDAF-12/GRIP1 lit1-tk-luc reporter, luminescence; % of 3 µM dafachronic acid response | activation, % at 6.8 µM | 370,000 tested, 1% active;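 active = activation above the mean over all tested compounds plus 3 SD, cut at about 0.9% in these data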;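 note: 0% = DMSO-only wells and 100% = 3 µM delta7-dafachronic acid wells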
hcDAF-12 act – activators of H. contortus DAF-12 nuclear receptor. HEK293 hcDAF-12 lit1-tk-luc reporter, luminescence; 0% DMSO, 100% Δ7-dafachronic acid. activation, % at 6.8 µM. 370,000 tested, 1.4% active;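 active = activation above the mean of all tested compounds plus 3 SD, cut at about 5.5% in these data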;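 note: 100% = response to 3 µM Δ7-dafachronic acid high control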
DAX1 inh-1 – inhibitors of human orphan nuclear receptor DAX1 (NR0B1); P51843; HEK293 Gal4-DAX1 luciferase reporter, luminescence; inhibition, % at 6.75 µM; 340,000 tested, 0.99% active; AID 504766;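 active = inhibition above the mean over all tested compounds plus 3 SD, cut at about 4.2% in these data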;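 note: 0% = DAX1-transfected cells with DMSO and 100% = empty-vector control cells with DMSO; inhibition shows as a rise in luminescence from relieved DAX1 repression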
hgDAF12 agonist – agonists of H. glycines DAF-12 nuclear receptor; HEK293 GAL4-hgDAF12 UAS-luciferase reporter, agonist luminescence; normalized to butyrate control; activation, % at 6.8 µM; AID 687014; 370,000 tested, 1.8% active;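 active = activation above a cutoff set at the mean of all screened compounds plus 3 SD, cut at about 10% in these data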;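 note: 0% = DMSO wells and 100% = sodium butyrate wells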
DAX1 inh-2 – inhibitors of DAX1 repression of SF-1 activated StAR promoter. 370,000 tested, 1.1% active. inhibition, % at 6.8 µM. HEK293T StAR-luciferase reporter, SF-1/DAX-1 repression relief. AID 652010;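 active = inhibition above the mean over all tested compounds plus 3 SD, cut at about 3.6% in these data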;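 note: 0% = DAX-1 cells with DMSO and 100% = cells lacking DAX-1 with DMSO; higher inhibition means more luminescence from relief of DAX-1 repression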
DAX1 conf – NR0B1 (human) inhibition, confirmation; 2,400 tested, 87% active; shares compounds with DAX1 inh-2; inhibition, % at 6.8 µM; HEK293T StAR-promoter luciferase reporter, SF-1/DAX-1 repression;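 active = inhibition above the average of every tested compound plus 3 SD, cut at about 3.8% in these data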;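 note: 0% = DAX-1 cells with DMSO and 100% = no DAX-1 control cells with DMSO; active compounds raise luminescence by relieving repression of the StAR reporter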
Target sequence (P51843 whole entry, looked up): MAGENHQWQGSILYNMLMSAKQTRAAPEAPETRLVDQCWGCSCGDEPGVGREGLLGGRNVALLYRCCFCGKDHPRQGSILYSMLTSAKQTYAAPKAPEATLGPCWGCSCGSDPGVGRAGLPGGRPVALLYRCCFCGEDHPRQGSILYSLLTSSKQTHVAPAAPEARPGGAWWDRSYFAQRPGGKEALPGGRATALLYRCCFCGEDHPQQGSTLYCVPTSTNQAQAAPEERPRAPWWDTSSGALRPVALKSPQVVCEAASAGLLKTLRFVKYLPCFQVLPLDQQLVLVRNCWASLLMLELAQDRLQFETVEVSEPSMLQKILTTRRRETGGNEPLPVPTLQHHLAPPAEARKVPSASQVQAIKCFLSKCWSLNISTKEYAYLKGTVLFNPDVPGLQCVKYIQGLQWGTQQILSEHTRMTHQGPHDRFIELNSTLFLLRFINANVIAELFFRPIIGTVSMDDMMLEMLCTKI
SF1 mutant ctr – nonselective inhibitor or artifact in SF-1 mutant DAX1 counter-screen | shares compounds with DAX1 inh-2 | HEK293 StAR-luciferase, SF-1 AF2 mutant, luminescence | inhibition, % at 6.8 µM | 2,400 tested, 78% active;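 active = inhibition above the mean of all tested compounds plus 3 SD, cut at about 3% in these data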;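 note: 0% = DAX-1 transfected cells with DMSO and 100% = cells without DAX-1 with DMSO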
LXR ag – counter-screen for hcDAF-12 agonists: agonists of human LXR-beta; shares compounds with hcDAF-12 act; HEK293 Gal4-LXR tk-luc reporter, luminescence, 24 h; normalized: DMSO 0%, positive control 100%; activation, % at 6.8 µM; 3,400 tested, under 10 active; AID 743027;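 active = mean percent activation of the reporter above a cutoff set as the average over tested compounds plus their standard deviation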
hcDAF12 ag – hcDAF-12 agonism, confirmation assay; activation, % at 6.8 µM; shares compounds with hcDAF-12 act; 3,400 tested, 61% active; HEK293 hcDAF-12 lit1-tk-luc reporter, luminescence; % of Δ7-dafachronic acid response;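 active = mean activation across triplicate tests above the threshold derived from the earlier primary screen, cut at about 5.5% in these data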;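 note: 0% = DMSO only wells and 100% = 3 µM Δ7-dafachronic acid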
hgDAF12 ag – confirmation of H. glycines DAF-12 agonists | shares compounds with hgDAF12 agonist | HEK293 GAL4-hgDAF12 luciferase reporter, agonist mode; percent of butyrate response | activation, % at 6.8 µM | 3,300 tested, 80% active;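 active = mean activation over triplicate wells above the hit cutoff derived from the earlier primary screen, cut at about 11% in these data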;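 note: 0% = DMSO low control and 100% = 2 mM sodium butyrate high control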
LXR ag 2 – activates human LXR-beta, counter-screen for DAF-12 agonists | AID 743051 | 3,300 tested, under 10 active | shares compounds with hgDAF12 agonist | activation, % at 6.8 µM | HEK293 Gal4-LXR luciferase reporter, 24 h;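 active = mean activation of the triplicate above a set limit carried over from the primary screen, none filed active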
An asterisk follows results filed as active; / = no result shown.

SMILES	AHR activator	ssDAF12 agonist	hcDAF-12 act	DAX1 inh-1	hgDAF12 agonist	DAX1 inh-2	DAX1 conf	SF1 mutant ctr	LXR ag	hcDAF12 ag	hgDAF12 ag	LXR ag 2
Oc1[nH]c2ccccc2c1C=Nc1ccc2c(c1)OCO2	57.6*	0.7	7.0*	5.1*	16.9*	6.6*	16.3*	8.2*	1.3	6.8*	19.1*	0.9
CCN(CC(=O)NCc1ccncc1)S(=O)(=O)c1ccc(OC)cc1	-0.6	-0.7	-0.7	-0.1	-0.7	0.2	/	/	/	/	/	/
O=C(/C=C/Nc1ccc(F)cc1F)c1ccco1	40.9	2.1*	15.1*	-0.9	24.9*	7.5*	7.2*	2.2	1.9	19.8*	13.7*	1.0
CCOc1ccc(S(=O)(=O)N2CCCC(C(=O)Nc3cccc(C)c3)C2)cc1 (stereo not drawn)	1.1	-1.2	0.5	0.4	0.4	0.5	/	/	/	/	/	/
O=C(N/N=C/c1c(Cl)cccc1Cl)c1n[nH]c2c1CCCC2	12.8	-1.9	-0.6	-1.2	7.7	1.4	/	/	/	/	/	/
Cc1c(C(=O)OC2CCC(C)CC2)[nH]c2c1C(=O)CCC2 (stereo not drawn)	-3.7	0.2	4.1	5.8*	15.1*	7.3*	15.4*	5.9*	/	/	21.4*	1.1
Cc1cccc(-n2ncc3c(NC4CCCCC4)ncnc32)c1	-11.0	-0.2	7.8*	0.6	25.4*	6.8*	12.5*	7.5*	1.8	6.2*	12.2*	1.1
COc1ccc(C)cc1-n1nnnc1SCC(=O)NC1CC1	1.3	-1.1	-0.1	0.7	0.7	-1.5	/	/	/	/	/	/
CCOC(=O)c1c(C)[nH]c(N=Nc2cccc(OC)c2)c1C	7.1	-0.2	5.9*	2.5	15.5*	4.9*	16.2*	8.0*	/	/	20.7*	1.1
CN(C(=S)NCCN1CCOCC1)C(c1ccccc1)c1ccccc1	1.9	-1.2	-2.4	2.2	-3.0	0.7	/	/	/	/	/	/
C/C(=N/NC(=O)c1ccccn1)c1ccco1	-0.3	0.9	2.7	-0.2	13.4*	5.5*	8.1*	4.0*	/	/	13.2*	0.6
Cc1ccc(NCc2n[nH]c(=S)n2Cc2ccccc2)cc1Cl	/	-1.2	-1.7	-1.0	-0.9	-0.1	/	/	/	/	/	/
O=C(CN(Cc1ccc(Br)cc1)S(=O)(=O)c1ccccc1)NCC1CCCO1 (stereo not drawn)	-2.0	-1.0	-3.0	0.1	-3.9	-1.2	/	/	/	/	/	/
COc1ccc(S(=O)(=O)N2CC(C)OC(C)C2)cc1C(=O)N1CCCCC1 (stereo not drawn)	4.1	-1.4	-1.0	0.8	-1.4	-1.7	/	/	/	/	/	/
c1ccc2nc3c(ccc4ccccc43)cc2c1	/	0.9*	11.9*	1.8	20.6*	4.5*	11.5*	10.0*	1.3	11.5*	16.4*	0.6
Cn1c(CCc2ccc(N)cc2)nc2ccccc21	17.6	-0.9	2.0	3.0	15.2*	6.1*	9.5*	5.0*	/	/	14.5*	0.5
CCN(CC)c1ccc(NC2=C(Cl)C(=O)c3ccccc3C2=O)cc1	36.6	/	/	-0.2	/	/	/	/	/	/	/	/
CCOC(=O)c1c(C)[nH]c(N=Nc2ccc(C)cc2)c1C	-6.3	0.1	3.3	3.9	14.9*	4.9*	12.4*	6.0*	/	/	18.1*	0.7
